Data on 101 compounds can be found in PubChem BioAssay AID777 (Sanford-Burnham Center for Chemical Genomics, 2007).

Hit rate of the full screen: of about 96,000 compounds, about 19,000 (20%) were called active. These entries were drawn from the full list. Unmarked numbers belong to inactive results.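 Rule for the calls: active = blocking of liver enzyme CYP2C9 beyond about 50% at 5 µM (limit read from the data); inactive = the rest.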

The inhibition is the change of the read-out against control, counted positive when it falls.

The target of this assay is Cytochrome P450 2C9 (Homo sapiens) (UniProt P11712). The experiment in a line: blockers of cytochrome P450 2C9 activity – biochemical, luminescence, ADME assay, primary screen (AID 777). The conditions noted are these: CYP2C9 Supersomes, luciferin-H conversion, at 5 µM, hits give high values.
Sequence of Cytochrome P450 2C9 (Homo sapiens) (P11712 whole entry, looked up): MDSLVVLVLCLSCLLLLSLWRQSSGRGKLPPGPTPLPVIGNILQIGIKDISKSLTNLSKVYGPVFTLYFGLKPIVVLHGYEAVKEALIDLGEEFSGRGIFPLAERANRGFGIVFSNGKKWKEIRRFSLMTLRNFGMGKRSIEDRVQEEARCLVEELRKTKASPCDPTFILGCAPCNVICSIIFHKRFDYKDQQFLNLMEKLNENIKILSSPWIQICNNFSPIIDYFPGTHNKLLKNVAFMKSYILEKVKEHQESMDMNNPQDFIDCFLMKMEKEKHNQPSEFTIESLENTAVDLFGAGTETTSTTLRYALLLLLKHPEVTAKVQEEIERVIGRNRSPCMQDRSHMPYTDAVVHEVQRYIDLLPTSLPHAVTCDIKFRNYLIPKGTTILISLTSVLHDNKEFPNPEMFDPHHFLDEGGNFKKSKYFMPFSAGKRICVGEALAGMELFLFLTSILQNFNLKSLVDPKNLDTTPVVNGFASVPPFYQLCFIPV
`O=C(CNCCO)NC12CC3CC(CC(C3)C1)C2`: the inhibition is -6%. As for `COc1ccc(C(=O)NN(C)c2nc(-c3ccccc3)cc(C)c2S(C)(=O)=O)cc1`, the inhibition was 13.3%. `COc1ccc(Cl)cc1C(=O)Nc1ccc(N(C)C(C)=O)cc1`: the inhibition was -206%.

Consider `C=CCNC(=S)NNc1ncnc2sc3c(c12)CC(C)(C)OC3`, for which the inhibition was 19.6%.

As to `CC1(C)Cc2c(sc3nc4n(c(=N)c23)CCCCC4)CO1`, the inhibition was 3.2%.

In the case of `COc1ccc2c(Cl)c(C(=O)NCc3ccco3)sc2c1`, the inhibition was -31.6%.

`COCCOC(=O)C1=C(C)NC(=O)NC1c1ccc(Cl)cc1` (stereo unspecified): the inhibition is -3%. Regarding `CC(NC(=O)Nc1ccccc1)c1ccccc1` (stereo unspecified), the inhibition was 7%.

Regarding `O=C(O)C1CC=C(Cl)CC1C(=O)NCc1ccccc1` (stereo unspecified), the inhibition was 13.8%. Regarding `Cc1oc2nc(SCC(=O)NCc3cccnc3)nc(N)c2c1C`, the inhibition was 14.4%. With `COC(=O)c1nc(NC(=O)c2ccc(Cl)cc2)n[nH]1` the figure was 7.9%.

On to `N#Cc1c(N)n(CCOC(=O)c2ccc(Cl)cc2)c2nc3ccccc3nc12`, for which the inhibition was 14.9%. On to `CCCOC(=O)C1=C(C)NC2=C(C(=O)C(C(=O)OC)C(C)C2)C1c1ccc(N(C)C)cc1` (stereo unspecified), for which the inhibition is 18.1%. In the case of `COc1ccc2c(c1OC)C(=O)c1ccccc1C2=O`, the inhibition was 21.6%. With `O=c1c2ccccc2nc2n1C(CSc1ccc(Cl)cc1)CN2` (stereo unspecified) the figure was -1.6%. On to `COc1c(Cl)cc(C(=O)Nc2ccc(Cl)cn2)cc1Cl`, for which the inhibition is -12.2%.

As to `COc1ncnc2c1N=C1CC(C)(C)CC(N)=C1S2`, the inhibition is 1.2%. With `O=C(COC(=O)c1ccccc1NC(=O)c1ccco1)Nc1ccc2c(c1)OC(F)(F)O2` the figure was 76.1% (active).

As to `CCOC(=O)C1=C(CN2CCc3ccccc32)NC(=O)NC1c1cccc([N+](=O)[O-])c1` (stereo unspecified), the inhibition was 25.1%. In the case of `C1=C(N2CCOCC2)/C(=C/c2nc3ccccc3[nH]2)CC1` it was 11.9%; in that of `CC1=C(C(=O)Nc2ccccc2)C(c2ccco2)C(C#N)=C(SCC(N)=O)N1` (stereo unspecified), 5.8%; in that of `Cc1ccc(OCCCC(=O)Nc2ccc(N3CCOCC3)cc2)cc1`, 15.2%. With `C1=C(CCNc2ncnc3c2cnn3-c2ccccc2)CCCC1` the figure was 62% (active); with `CCN1CCN(C(=O)CN(C)S(=O)(=O)c2ccc(OC)cc2)CC1`, -20.1%. With `Cc1cccc(NC(=O)C2CCN(S(=O)(=O)c3cccc4cccnc34)CC2)c1` the figure was -180%; with `NC(=NC(=O)c1ccccc1)C1=C(O)CCC1=O`, 0%; with `CCOC(=O)c1cc2occc2n1CC(=O)N1CCN(C(=O)c2ccco2)CC1`, 3.7%. On to `Cc1cccc(NC(=O)CN2CCCN(S(=O)(=O)c3ccc(Br)s3)CC2)c1`, for which the inhibition was 11.6%. In the case of `O=c1[nH]c(CCl)nc2cc(-c3ccc(Cl)cc3)sc12` it was 17.9%; in that of `O=C(NCC1CCC(C(=O)O)CC1)OCc1ccccc1` (stereo unspecified), -10.5%; in that of `O=C1[C@@H]2C(Cc3ccc(O)cc3)NC3(C(=O)Nc4ccc(F)cc43)[C@@H]2C(=O)N1c1ccc(F)cc1` (stereo partly specified), 50.6% (active). As for `CCCCN(C)Cc1c(C)[nH]c2ccc(Cl)cc2c1=O`, the inhibition was -10.7%.

Consider `CCN1C(=O)/C(=C2/Sc3ccccc3N2CCCS(=O)(=O)O)SC1=S`, for which the inhibition was 7%. Turning to `Cn1c(=O)cc(OCCCC(=O)N2CCN(c3ccccn3)CC2)c2ccccc21`, the inhibition was 30.3%. On to `O=C(Nc1cccc2cccnc12)c1cccc(N2C(=O)CCC2=O)c1`, for which the inhibition is -71.6%. In the case of `O=C(Nc1ccc2c(c1)CCC2)c1cccc(S(=O)(=O)N2CCN(c3ccc(F)cc3)CC2)c1` it was 39.9%; in that of `O=C(Cc1nn[nH]n1)NCCC1=CCCCC1`, -1.8%. With `CCCc1nc2sc3c(c2c(=O)n1NC(=O)CCCl)CCCC3` the figure was 85% (active); with `O=c1[nH]c2ccccc2n2c(-c3ccccc3)nnc12`, 62% (active). With `Cc1ccc(S(=O)(=O)NCCSC(C)(C)C)cc1` the figure was 23.6%; with `CC(C)C(NC(=O)c1cccc(S(=O)(=O)N2CCOCC2)c1)C(=O)NCCc1ccccn1` (stereo unspecified), -17.7%; with `COc1cccc(C(=O)Nc2ccc(NC(=O)c3ccco3)cn2)c1`, 23.4%. On to `CCOC(=O)c1sc(N(Cc2ccccc2)C(=O)CN2C(=O)CN(C)C2=O)nc1C`, for which the inhibition was 57.9% (active).

For the compound `COc1ccc(C(CC(=O)O)NC(=O)Cc2ccccc2)cc1` (stereo unspecified), the inhibition is -10.6%.

With `COC(=O)c1ccccc1NC(=O)c1ccccc1NS(C)(=O)=O`, the inhibition was 80.6% (active).

Take `COC(=O)c1ccccc1NC(=O)C1CCN(S(=O)(=O)c2cc(OC)ccc2OC)CC1`: the inhibition is 92.2% (active). With `Cc1ccsc1C(C(=O)NC1CCCCC1)N(C(=O)Cc1cccs1)C1CC1` (stereo unspecified) the figure was 18.5%; with `Nc1c(-c2ccc(F)cc2)cnc2ncnn12`, -25.1%.

On to `O=S(=O)(O)c1nc2ccccc2n1Cc1ccc(Cl)cc1Cl`, for which the inhibition is 74.7% (active). As to `CC(=O)c1cccc(NC(=O)c2ccncc2)c1`, the inhibition is 68.3% (active). In the case of `CN(C(=O)C1CCOC1)c1nnc(-c2cccnc2)s1` (stereo unspecified) it was 0.8%. Take `C=CCOC(=O)C1=C(C)NC(C)=C(C(=O)OCC=C)C1c1cccs1`: the inhibition was 96.8% (active). `COC(=O)c1ccccc1NC(=O)Cn1nc(C(F)(F)F)c2c1CCC2`: the inhibition is 17.4%. In the case of `CN1CCN(C(=O)Cn2c(C(F)(F)F)nc3ccccc32)CC1`, the inhibition was -8.1%. With `Cn1c(=O)[nH]c(=O)c2c1nc(Br)n2CCCCSc1nc2ccccc2o1`, the inhibition was 67.6% (active). With `CCOC(=O)c1c(-n2cnnn2)sc(C)c1C` the figure was 10.3%; with `CC(C)C(NC(=O)c1ccc(Cl)cc1)C(=O)O` (stereo unspecified), -5.3%. With `Cc1ccccc1NC(=O)c1cnn(-c2ccccc2)c1NC(=O)c1ccco1` the figure was 1.2%. As for `N#Cc1c(/N=C/N2CCCC2)oc(-c2ccccc2)c1-c1ccccc1`, the inhibition was 79.9% (active). Take `Cc1nnsc1S(=O)(=O)Cc1ccccc1Cl`: the inhibition is 3.2%. With `COc1cccc(-c2cc(C(=O)N/N=C/c3ccc(OC)c(COC(C)=O)c3)c3ccccc3n2)c1` the figure was 84.3% (active). As to `C=CCOc1cccc(CNn2cn[nH]c2=S)c1`, the inhibition was -16.1%. Regarding `Cc1cc(C)c2cc(CN(Cc3nnnn3Cc3ccc(F)cc3)C3CCCC3)c(=O)[nH]c2c1`, the inhibition was -7.2%. In the case of `CSc1ccc(S(=O)(=O)NC2CCCCC2)cc1` it was 17.8%; in that of `CS(=O)(=O)c1sc2nc(-c3ccccc3)cc(-c3ccccc3)c2c1N`, 19%.

With `CCCCNC(=O)C(=O)c1ccccc1NC(C)=O`, the inhibition was 15.4%. In the case of `COC(=O)c1ccccc1Oc1c(F)c(F)nc(N2CCOCC2)c1F` it was 45.2%; in that of `O=C(CSCc1ccc([N+](=O)[O-])cc1)NCCSCc1ccccc1`, 44.2%. With `CCN(CC)C(=O)CSc1nnc(CNc2ccc(F)cc2)n1Cc1ccco1` the figure was -8.3%; with `Cc1ccccc1-n1nnc2c(=O)oc3ccccc3c21`, 5.8%. With `CCOc1cc(CN2CCN(C(=O)CC(C)C)CC2)ccc1OC` the figure was -24.7%; with `Cc1ccc(SCC(=O)c2cc(C)c(OC(=S)N(C)C)c(C)c2)cc1`, 58.6% (active). On to `Cc1ccc(C(=O)Nc2nnc(-c3cccs3)s2)cc1C`, for which the inhibition was 2%.

For `O=C(O)C1CCCCC1C(=O)Nc1ccc(Cl)cc1` (stereo unspecified), the inhibition is 9.3%. With `Cc1cc(=O)oc(C)c1C(=O)N1CCCCC1` the figure was 4.9%; with `Cc1cc(C(=O)Nc2c(C)nn(Cc3ccccc3)c2C)on1`, 22.4%. With `c1ccc(CCn2nnnc2CN2CCN(C3CCCC3)CC2)cc1` the figure was -1.3%. Consider `COc1ccccc1CNS(=O)(=O)c1ccc(C)cc1`, for which the inhibition was -159%. With `Cn1c(=O)c2c(nc(SCC(=O)Nc3ccccc3N3CCCCC3)n2C)n(C)c1=O` the figure was 93.9% (active); with `O=c1cccc(-c2ccc(Br)cc2)o1`, -19.8%. With `CCOC(=O)C1CCN(C(=O)CSc2cc(=O)n(C)c3ccccc23)CC1` the figure was 18.3%. With `CCCCc1nnc(NC(=O)CSc2nc(C)cc(=O)[nH]2)s1` the figure was 14%. For `Cc1ccccc1N1C(=O)C2ON(c3ccccc3)C(c3ccncc3)C2C1=O` (stereo unspecified), the inhibition was 65.9% (active). In the case of `CN1CCCC(OC(=O)COc2ccc(Br)cc2)C1` (stereo unspecified) it was -1.2%. In the case of `COc1ccc(N2C(=O)C3CCCN3C2c2cccc(OC)c2)cc1` (stereo unspecified) it was 16.3%; in that of `Cc1cccc(-n2ncc(C#N)c2-n2cccc2)c1`, 39.8%. In the case of `CCOC(=O)Cc1csc(NC(=O)CSc2nc(C)cc(=O)[nH]2)n1` it was 23.2%; in that of `CCOc1ccc(N(CC(=O)NCc2ccc(OC)cc2)S(=O)(=O)c2c(C)noc2C)cc1`, 3.9%. Take `CN(C)Cc1ccccc1C1(O)c2ccccc2CSc2ccccc21` (stereo unspecified): the inhibition is 51% (active). On to `COC(=O)c1ccc(C2C(Oc3ccccc3C)C(=O)N2CCc2ccc(OC)c(OC)c2)cc1` (stereo unspecified), for which the inhibition was 54.9% (active). In the case of `C/C(=N/NC(=O)c1cc(Cl)ccc1O)C12CC3CC(CC(C3)C1)C2` it was 24.2%; in that of `O=C(CSc1nnc(-c2cnccn2)n1Cc1ccco1)c1ccc(Cl)c(Cl)c1`, 28.8%; in that of `COc1ccccc1N1CC(C(=O)Nc2ccc(S(=O)(=O)N3CCOCC3)cc2)CC1=O` (stereo unspecified), 8.1%.

As for `Cc1ccc(OC(=O)c2cc3ccccc3o2)cc1`, the inhibition was -2.9%. In the case of `O=c1c(-c2ccccc2)coc2c(CN3CCOCC3)c(O)ccc12` it was 7.7%; in that of `CCn1c(SCC(=O)Nc2ccc3c(c2)OCCO3)nc2c(c1=O)SC(C)C2` (stereo unspecified), 92.9% (active); in that of `Oc1ccc(/C=N/NC2=NCCCCC2)c(O)c1`, -17.7%.

On to `COc1ccc(C)cc1NC(=O)CCC(=O)Nc1nnc(C(F)(F)F)s1`, for which the inhibition is 50.2% (active). With `Cc1cc(C(=O)COC(=O)c2cccs2)c(C)n1-c1c(C)n(C)n(-c2ccccc2)c1=O` the figure was 15.4%; with `Cn1c2c(c(=O)n(C)c1=O)CN(Cc1ccco1)CN2`, -11.6%; with `O=C(c1cccc(C(=O)N2CCN(c3ccc(F)cc3)CC2)c1)N1CCN(c2ccc(F)cc2)CC1`, 84.6% (active).
